D2 antag: antagonists of human D2 dopamine receptor; HEK293 TREx D2 cells, calcium flux, dopamine EC80; inhibition, % at 10 µM; actives 2% (n = 340,000); AID 485344; in the data active = inhibition above about 30%; inactive = below that, where a call was filed
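Dopamine at EC80 is the agonist stimulus; test compounds precede it by 180 s. Calcium flux read kinetically in a force-coupled, inducible HEK293 T-REx D2 cell line.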
B2AR arrestin: recruits beta-arrestin to the human beta2-adrenergic receptor; P07550; beta-arrestin recruitment to beta2AR, cell-based reporter; Potency, µM (highest dose often 46.1 µM), actives largely listed as activators; actives 0.02% (n = 330,000); AID 492947; active = well fitted activation curve with a large enough effect; inconclusive = small, poorly fitted or top-dose-only effect; note: nearly all actives have a fitted effect of over 65% in size
Target sequence (P07550 whole entry, looked up): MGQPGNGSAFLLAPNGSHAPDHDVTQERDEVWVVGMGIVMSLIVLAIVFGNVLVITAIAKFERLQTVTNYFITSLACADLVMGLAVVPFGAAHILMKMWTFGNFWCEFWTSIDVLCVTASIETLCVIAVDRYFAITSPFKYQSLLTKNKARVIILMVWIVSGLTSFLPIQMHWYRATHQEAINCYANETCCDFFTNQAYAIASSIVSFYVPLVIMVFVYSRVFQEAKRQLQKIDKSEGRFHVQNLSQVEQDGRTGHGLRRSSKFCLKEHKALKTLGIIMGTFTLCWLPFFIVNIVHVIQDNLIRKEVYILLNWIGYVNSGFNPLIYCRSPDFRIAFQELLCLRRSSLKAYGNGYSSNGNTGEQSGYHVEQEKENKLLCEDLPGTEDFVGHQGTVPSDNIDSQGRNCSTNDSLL
D2 ag-1: activates the human D2 dopamine receptor; P14416; HEK293 T-REx D2 cells, calcium flux agonist mode; activation, % at 2 µM; actives 0.53% (n = 340,000); AID 485358;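 active = activation over 3 SD above normal in the single-dose calcium agonist read, cut at about 30% in these data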
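Tetracycline-induced HEK293 Trex cells with D2 receptor force-coupled to calcium signaling, plated overnight at 30 C and loaded with no-wash calcium dye. Calcium flux read kinetically for 180 s after compound addition; responses flag agonists.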
D2 PAM-1: D2 dopamine receptor (human) potentiation; P14416; HEK293 T-REx D2, calcium flux, EC20 dopamine potentiation; potentiation, % at 10 µM; actives 0.34% (n = 340,000); AID 485347;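 active = potentiation over 3 SD above the plate norm, cut at about 30% in these data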
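Tetracycline-induced HEK293 T-REx cells force-coupled to calcium signalling expressed D2; compounds were pin-added after a 10 s baseline, read kinetically 180 s, then an EC20 dopamine challenge followed with a further 180 s calcium read.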
D2 PAM-2: human D2 receptor positive allosteric modulation; DiscoveRx D2 beta-arrestin cells, luminescence, 90 min; 100% = 57 uM dopamine signal; potentiation, % (concentration not given with the values); actives 0.23% (n = 360,000); in the data active = potentiation above about 50%; inconclusive = mostly about 30% to 49%
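PathHunter beta-arrestin assay in DiscoveRx D2 cells. Compounds were added with an EC20 of dopamine (50 nM final) for 90 min at 37 deg C. Luminescence was read 1 h after detection reagent, with 57 uM dopamine as the EC100 control.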
D2 ag-2: agonists of human D2 dopamine receptor (beta-arrestin) | DiscoveRx PathHunter D2 beta-arrestin, luminescence, 90 min; 100% = 57 uM dopamine signal | activation, % (concentration not given with the values) | actives 0.084% (n = 360,000) | P14416; in the data active = activation above about 40%; inconclusive = between about 15% and that limit
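DiscoveRx PathHunter D2 beta-arrestin cells (2,100/well) attached overnight, then compound-stimulated 90 min at 37 C in HBSS/10 mM HEPES/0.1% Tween-20 buffer; beta-galactosidase complementation read by luminescence after 1 h at ambient temperature. Dopamine 57 uM final (EC100) as control.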
A number is an active result; n = inactive; u = inconclusive; x = no result shown. The list is not random: actives were taken first. Their share in the collection is about 2.4%.

SMILES	D2 antag	B2AR arrestin	D2 ag-1	D2 PAM-1	D2 PAM-2	D2 ag-2
CC(=O)c1ccccc1NC(=O)c1cc(S(=O)(=O)N2CCOCC2)ccc1N1CCCC1	n	n	n	n	n	n
O=C(OCCCOC(=O)c1ccc([N+](=O)[O-])o1)c1ccc([N+](=O)[O-])o1	n	n	n	n	53	n
COc1ccc(NC(=O)/C=C\C(=O)N(c2ccc(C(C)C)cc2)C(C(=O)NCc2ccco2)c2ccc(C)cc2)cc1 (centres undefined)	x	x	n	n	x	x
COc1cc(OC)cc(C(=O)N/N=C/c2ccc(OC)c(COc3ccc(F)cc3)c2)c1	34	n	n	n	n	n
COc1ccccc1CNC(=O)c1cc(S(=O)(=O)N2CCCC2)cn1C	37	n	n	n	n	n
Cc1cccc(Cc2c(C)[nH]c(=O)c(C#N)c2C)c1	n	n	n	n	n	n
[O-]C1=N[N+](=C(c2ccccc2)c2ccccc2)C1	x	x	x	x	n	n
O=C(Nc1ccc(O)cc1C(=O)O)c1ccc(NC(=O)c2ccco2)cc1	45.8	n	n	n	n	n
c1ccc2c(c1)nc(NCCN1CCOCC1)c1nncn12	x	n	x	x	n	n
CCc1ccc(C2=CC(c3cccc(OC)c3OC)n3c(nc4ccccc43)N2)cc1 (centres undefined)	x	x	n	n	x	x
O=C(NC1CCN(Cc2ccccc2)CC1)c1ccccc1	74	n	n	n	n	n
COc1ccccc1NC(=O)CSc1ccc(-c2ccccn2)nn1	n	n	n	n	n	n
COC(=O)c1nc2n(n1)C(c1cccc(Cl)c1)C(C(=O)Nc1ccccc1OC)=C(C)N2 (centres undefined)	x	x	n	n	x	x
O=C(c1cc([N+](=O)[O-])ccc1Cl)N1CCN(c2ccc([N+](=O)[O-])cc2)CC1	40.8	n	n	n	n	n
Cc1ccc(C(=O)N/N=C\c2ccc(-c3ccc(Cl)cc3)o2)cn1	n	n	n	30	n	n
Cc1cc(C)nc(SCC(=O)N(C)CC(=O)Nc2c(Cl)cccc2Cl)n1	n	n	n	n	n	n
O=C(N/N=C/c1cccc2ccccc12)c1cccnc1	37.3	n	n	n	n	n
COc1ccc(CCNC(=O)C(=O)N/N=C/c2cccs2)cc1OC	n	n	n	n	n	n
CCCOc1ccc(N)cc1N	n	n	n	n	66	n
COc1ccc(OC)c(C(=O)NC(CC(N)=O)c2ccc(N3CCN(c4ccccc4)CC3)c([N+](=O)[O-])c2)c1 (centres undefined)	n	n	n	n	n	n
CC(=O)OC1CC2(C)/C(=N\O)CCC2C2CCc3cc(O)ccc3C12 (centres undefined)	x	n	x	x	n	41
COc1ccccc1NC(=O)/C(C#N)=C/c1c(C)nn(-c2ccc(F)cc2)c1Cl	n	n	32	n	n	n
O=[N+]([O-])c1cccc(CN2CCN(c3cccc4[nH]ccc34)CC2)c1	42	n	n	n	n	n
Cc1ccc(C(=O)N/C(=C\c2ccc(-c3cccc([N+](=O)[O-])c3)o2)C(=O)NCCCN(C)C)cc1	n	n	n	n	n	n
COC(=O)c1ccccc1NC(=O)COC(=O)c1cccnc1	n	n	n	n	n	n
SMILES	D2 antag	B2AR arrestin	D2 ag-1	D2 PAM-1	D2 PAM-2	D2 ag-2
CC1CC(C)CN(C(=O)COC(=O)c2ccc([N+](=O)[O-])o2)C1 (centres undefined)	31	n	n	n	n	n
Cn1cc(/C=N/NC(=O)c2cc3cc(Br)ccc3o2)c2ccccc21	65.6	n	n	n	n	n
O=C1N/C(=N/Nc2ccccc2)S/C1=C\c1ccccc1	n	n	n	n	55	n
Cc1ccc(S(=O)(=O)N2CCN(C(=O)C3CCCO3)CC2)cc1 (centres undefined)	x	n	x	n	n	n
O=C(c1ccc(N2CCCCCC2)c([N+](=O)[O-])c1)N1CCc2ccccc21	n	n	n	n	x	x
O=C(CSc1ccccc1)Nc1ccc2c(c1)OCCO2	n	n	n	n	n	n
COc1ccccc1-c1ccc(SCC(=O)NCCc2ccccc2)nn1	48.4	n	n	n	n	n
Fc1ccc(N2CCN(Cc3ccccn3)CC2)cc1	n	n	n	n	n	n
CC1(C2CC2)NC(=O)N(CC(=O)NCc2ccc(Cl)cc2Cl)C1=O (centres undefined)	40	n	n	n	n	n
Cc1ccc(/C(N)=N/OC(=O)/C=C/c2ccccc2)cc1	n	n	n	n	n	n
CSc1nccc(-c2c(-c3ccc(Cl)cc3)noc2C)n1	n	n	n	n	n	n
COc1ccc(NC2=NCC(=O)N2c2ccccc2F)cc1	36.6	n	n	n	n	n
Cc1cccc(C)c1NC(=O)c1csc(COCCO)n1	x	x	x	x	n	n
Clc1ccc(C2Nc3ccccc3-n3cccc32)cc1 (centres undefined)	n	n	n	n	n	n
COc1cc(NS(=O)(=O)c2ccc3c(c2)CC(=O)N3)cc(OC)c1OC	x	x	n	n	x	x
Cc1cccc(C(=O)Nc2cccc(C(=O)N/N=C/c3ccc4c(c3)OCO4)c2)c1	37	n	n	n	n	n
COc1ccc(NC(=O)N2CCOCC2)cc1OC	n	n	n	n	n	n
COC(=O)C1=C(C)n2nnnc2NC1c1ccc(Cl)cc1 (centres undefined)	n	n	n	n	n	n
CCOc1ccccc1C(=O)OCC(=O)Nc1nnc(-c2ccccc2)o1	n	n	n	n	n	n
Cc1nn(Cc2ccc(Cl)cc2)c2sc(C(=O)O)cc12	32	n	n	n	n	n
COc1ccc(/C=C/C(=O)O/N=C(\N)c2ccccc2)cc1OC	n	n	n	n	52	n
Cc1ccc(S(=O)(=O)c2nnn3c2nc(NC2CCN(Cc4ccccc4)CC2)c2ccccc23)cc1C	n	n	n	37	n	n
COc1ccc(NC(=S)NC2CCN(Cc3ccccc3)CC2)cc1OC	n	n	n	n	n	n
O=C(CCC(=O)NC12CC3CC(CC(C3)C1)C2)NC1CCCCC1	n	n	n	n	n	n
Cc1cc(Br)ccc1NC(=O)CSCc1c(C)noc1C	x	n	x	x	n	n
CCCn1c(O)c(CN2CCCCC2)c(C)c(C#N)c1=O	n	n	n	n	64	n
Cn1cc(CC(=O)NCCN2CCOCC2)c2ccccc21	n	n	n	39	n	n
Cc1ccc(CNC(=O)CSC2=Nc3ccccc3N=C(c3ccc(F)cc3)C2)cc1	x	x	n	n	x	x

Bioassay records (PubChem BioAssay)
